Bioassay records: PubChem, Johns Hopkins Ion Channel Center
Most compounds without a hit are left out; they make up all but 1.6% or so of the library.
KCNQ2 pot: potentiators of rat KCNQ2 potassium channel. Potassium voltage-gated channel subfamily KQT member 2 (Rattus norvegicus), O88943. CHO-K1 KCNQ2, FluxOR thallium flux fluorescence; active compounds read high. B-score at 10 µM. 310,000 compounds, 0.54% hits. AID 2239, 2010;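 active = fluorescence ratio B-score at least 3 SD of library B-scores, with initial fluorescence B-score within 3 of them, cut at about 5.3 in these data; same plate scores as AID 2156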;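 note: B-score of peak minus minimum over baseline fluorescence ratio after K+ and Tl+ stimulus; positive B-score means potentiation of KCNQ2 with more thallium influx and brighter signal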
Target sequence (O88943 whole entry, looked up): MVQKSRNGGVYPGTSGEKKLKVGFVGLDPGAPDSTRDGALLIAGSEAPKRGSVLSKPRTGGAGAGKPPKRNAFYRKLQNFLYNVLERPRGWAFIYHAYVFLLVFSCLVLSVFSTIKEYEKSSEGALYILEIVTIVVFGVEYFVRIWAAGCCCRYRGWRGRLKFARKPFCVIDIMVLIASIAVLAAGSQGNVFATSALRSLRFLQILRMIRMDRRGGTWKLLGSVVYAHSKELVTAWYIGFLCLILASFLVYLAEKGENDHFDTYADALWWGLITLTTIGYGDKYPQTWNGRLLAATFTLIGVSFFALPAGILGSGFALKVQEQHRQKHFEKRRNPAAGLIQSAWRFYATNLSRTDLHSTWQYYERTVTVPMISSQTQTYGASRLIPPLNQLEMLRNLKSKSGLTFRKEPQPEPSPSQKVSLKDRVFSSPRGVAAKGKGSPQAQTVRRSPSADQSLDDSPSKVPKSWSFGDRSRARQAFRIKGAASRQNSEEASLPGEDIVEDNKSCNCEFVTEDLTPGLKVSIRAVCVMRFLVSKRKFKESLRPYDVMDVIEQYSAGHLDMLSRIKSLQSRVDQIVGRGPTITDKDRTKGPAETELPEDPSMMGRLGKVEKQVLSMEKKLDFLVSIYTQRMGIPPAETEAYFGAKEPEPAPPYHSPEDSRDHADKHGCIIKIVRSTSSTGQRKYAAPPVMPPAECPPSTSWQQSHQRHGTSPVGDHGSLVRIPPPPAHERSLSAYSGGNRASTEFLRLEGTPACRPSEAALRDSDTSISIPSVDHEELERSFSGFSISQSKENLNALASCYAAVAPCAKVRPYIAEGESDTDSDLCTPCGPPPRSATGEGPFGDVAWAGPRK
KCNQ2 block: rat KCNQ2 potassium channel inhibitors, primary screen, cell-based, CHO-K1, FluxOR thallium flux, B-score | Potassium voltage-gated channel subfamily KQT member 2 (Rattus norvegicus), O88943 | 20 min; active compounds read low | B-score at 10 µM | 310,000 compounds, 1.1% hits;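 active = fluorescence ratio B-score at most minus 3 library SDs, with starting brightness B-score within 2 library SDs, cut at about -5.5 in these data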
An asterisk follows results filed as active; i = inactive; / = no result shown.

SMILES	KCNQ2 pot	KCNQ2 block
CCc1cccc(CC)c1NC(=O)c1cccc(NC(=O)c2ccccc2)c1	/	i
CC(=O)Nc1cc2c(cc1NC(=O)Cn1nc(-c3ccccc3)ccc1=O)OCCO2	0.63	i
COc1ccc2oc(C(=O)OCC(=O)N3CCC(C)CC3)c(C)c2c1	4.6	i
CC(=O)Nc1cccc(NC(=O)CCCC2CCCCC2)c1	1.9	i
O=C(O)C1Cc2c([nH]c3ccccc23)C(c2ccc3c(c2)OCO3)N1 (stereo not drawn)	/	i
Cc1cc(C)n(-c2nc(-n3nc(C)cc3C)c3c4c(sc3n2)COC(C)(C)C4)n1	-8	-8*
CCC(C)c1ccc(NC(=O)COc2c(F)c(F)c(C(F)(F)F)c(F)c2F)cc1 (stereo not drawn)	6.1*	i
C/C(=N\NC(=O)Cc1ccc(Cl)cc1)c1cccc(NC(=O)c2cccnc2)c1	/	i
COc1ccccc1C(=O)NC(=S)NNC(=O)c1sc2ccccc2c1Cl	23*	i
COC(=O)C1C(O)=C(C=NCc2ccccc2)C(=O)CC1(C)C (stereo not drawn)	/	i
C/C(=C\C(=O)c1ccc(F)cc1)NCc1ccc2c(c1)OCO2	/	i
COc1ccccc1Nc1nc(N)nc(CN2CCCCC2)n1	/	i
O=C(Cc1cccc(C(F)(F)F)c1)NCC(=O)Nc1cc(Cl)ccc1Cl	1.2	i
COc1ccc(NC(=O)c2c(NC(=O)CNCc3ccco3)sc3c2CCC3)cc1	/	i
FC(F)(F)c1ccccc1/C=N/n1c(COc2ccccc2)n[nH]c1=S	/	i
Cc1ccc(S(=O)(=O)N(CC(=O)NCc2ccco2)Cc2ccc(F)cc2)cc1	-7.3	-7.3*
C=CCOC(=O)/C(=C\c1cccc2ccccc12)NC(=O)c1ccccc1	-5.8	-5.8*
CCc1nnc(NC(=O)c2cc(C)nc3ccccc23)s1	-6.3	-6.3*
O=C(Nc1ccc2c(c1)N(S(=O)(=O)c1cccs1)CCC2)c1c(F)cccc1Cl	-6.4	-6.4*
CC(=O)C1=C(C)Nc2ncnn2C1c1ccc(Br)cc1 (stereo not drawn)	0.4	i
CCCCN(CCCC)CCNC(=O)CN1C(=O)COc2ccc(S(=O)(=O)N3CCC(C)CC3)cc21	/	i
CCc1ccc2oc(C(=O)NCC(c3ccc(OC)cc3)N3CCCCC3)c(C)c2c1 (stereo not drawn)	-7.1	-7.1*
CCOC(=O)CN1C(=O)N[C@@H](c2cccc(F)c2)C(C(C)=O)=C1C	/	i
CCN(CC)S(=O)(=O)c1cccc(-c2nnc(SC(C)C#N)n2Cc2ccccc2)c1 (stereo not drawn)	/	i
CCn1c(SCC(=O)NC2CCCC2)nnc1-c1cccnc1	/	i
SMILES	KCNQ2 pot	KCNQ2 block
CC(C)NC(=O)C1CCN(C2CCN(C(=O)c3cc4c(s3)CCCCC4)CC2)CC1	/	i
CCN(CC)S(=O)(=O)c1ccc(C)c(NC(=O)COc2ccc(Cl)cc2Br)c1	0.05	i
COc1cccc(C(=O)Nc2ccc(NC(C)=O)cc2)c1	/	i
NC(=O)c1ccc(NC(=O)CN2CCN(Cc3ccccc3)CC2)cc1	2.1	i
Cc1sc2ncn(CCn3cnc4sc(C)c(C)c4c3=O)c(=O)c2c1C	/	i
O=C(CC1C(=O)N(c2ccccc2)C(=S)N1c1ccccc1)c1ccc(Br)cc1 (stereo not drawn)	-6.4	-6.4*
C/C(=N\NC(=O)CCc1ccc(S(=O)(=O)N2CCOCC2)cc1)c1ccc(Br)cc1	/	i
CC[C@@H]1CC=C[C@H]2[C@H]1C(=O)N(Cc1ccccc1)[C@H]2c1ccoc1	-6.2	-6.2*
CCOC(=O)c1ccc(NC(c2ccc(N(C)C)cc2)P(=O)(OC(C)C)OC(C)C)cc1 (stereo not drawn)	-6.5	-6.5*
C=CCn1c(SCC(=O)Nc2ccccc2)nc2scc(-c3cccs3)c2c1=O	/	i
CCN(CC1COc2ccccc2O1)C(=O)c1ccc(Cl)c(S(=O)(=O)N2CC(C)OC(C)C2)c1 (stereo not drawn)	/	i
CC1CCC(C(C)C)C(OC(=O)COC(=O)c2cccn2C)C1 (stereo not drawn)	/	i
COCCn1c(SCC(=O)N(C)c2ccccc2)nc2c([nH]c3ccccc32)c1=O	0.11	i
O=C(Nc1ccc(F)c(F)c1)c1ccc(F)c(S(=O)(=O)N2CCC3(CC2)OCCO3)c1	5.4*	i
CC(Cc1cccs1)NC(=O)Nc1ccc(Cl)c(Cl)c1 (stereo not drawn)	/	i
Cc1ccc(F)cc1NC(=O)C1CC(=O)N(CCc2ccccc2)C1 (stereo not drawn)	0.08	i
CCc1nn2c(NCCOC)cc(C)nc2c1-c1ccc(F)cc1	/	i
Cc1cc(C)nc(SCC(=O)N2CCc3ccccc32)n1	/	i
CCOC(=O)CC1(NC(=O)C2CCC(=O)N(Cc3ccccc3OC)C2)CCCCC1 (stereo not drawn)	0.37	i
